Screens: PubChem BioAssay, National Center for Advancing Translational Sciences (NCATS)
MBNL1-CUG inh: qHTS Assay for Inhibitors of MBNL1-poly(CUG) RNA binding | Muscleblind-like protein 1 (Homo sapiens), Q9NR56 | TR-FRET MBNL1-His/biotin-(CUG)12 binding, 665/545 ratio | Potency, µM (top dose mostly 57.5 µM), hits mostly inhibitors | actives 0.036% (n = 280,000) | AID 2675, 2010; active = well fitted inhibition curve with a large enough effect in the signal ratio, with a control signal flat, not every such curve was filed as active; inconclusive = small, poorly fitted or top-dose-only effect, or effect the other way, or a change in a side signal; inactive = no such curve, though single readings can be large or run the other way; the % refers to the signal ratio
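TR-FRET between His-tagged MBNL1 and biotin-(CUG)12 RNA, detected with Tb anti-His antibody (0.055 ng/ul) and streptavidin-XL665 (5 nM), 60 min at room temperature. Compounds titrated 92 nM to 58 uM; 665/545 nm ratio normalized to buffer and complex controls.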
Rango complex inh: qHTS Assay for Inhibitors of Rango (Ran-regulated importin-beta cargo) - Importin beta complex formation; Rango CFP/YFP FRET sensor + importin beta, 45 min; Potency, µM (highest dose often 92.2 µM); actives 0.031% (n = 340,000); AID 540263, 2011; also: nearly all actives have a fitted effect of over 15% in size
Target sequence (Q14974 whole entry, looked up): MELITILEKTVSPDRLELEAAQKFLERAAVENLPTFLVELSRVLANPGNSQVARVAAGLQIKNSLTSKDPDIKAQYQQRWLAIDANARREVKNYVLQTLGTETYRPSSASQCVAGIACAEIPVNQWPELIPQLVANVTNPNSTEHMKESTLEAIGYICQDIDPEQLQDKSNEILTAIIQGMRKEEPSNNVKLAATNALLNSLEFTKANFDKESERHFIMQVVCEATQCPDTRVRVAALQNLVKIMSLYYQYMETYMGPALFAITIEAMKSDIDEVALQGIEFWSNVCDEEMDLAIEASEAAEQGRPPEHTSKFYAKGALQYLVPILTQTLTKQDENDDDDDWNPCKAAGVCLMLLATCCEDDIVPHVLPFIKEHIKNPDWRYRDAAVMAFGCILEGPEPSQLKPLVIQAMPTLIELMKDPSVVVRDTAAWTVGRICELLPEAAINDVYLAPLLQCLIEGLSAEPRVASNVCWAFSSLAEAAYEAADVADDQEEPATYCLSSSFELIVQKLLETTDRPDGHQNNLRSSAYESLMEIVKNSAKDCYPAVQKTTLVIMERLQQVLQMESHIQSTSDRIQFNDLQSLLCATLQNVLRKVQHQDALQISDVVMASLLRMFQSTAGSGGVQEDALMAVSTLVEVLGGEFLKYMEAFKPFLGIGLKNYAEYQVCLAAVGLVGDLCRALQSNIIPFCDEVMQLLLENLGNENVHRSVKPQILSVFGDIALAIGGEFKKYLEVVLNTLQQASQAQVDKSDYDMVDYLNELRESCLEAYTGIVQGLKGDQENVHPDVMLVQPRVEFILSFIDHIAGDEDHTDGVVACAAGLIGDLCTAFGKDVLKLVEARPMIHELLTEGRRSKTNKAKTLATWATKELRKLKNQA
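FRET biosensor Rango (snurportin 1 IBB between N-terminal EYFP and C-terminal Cerulean), 50 nM in PBS/1 mM DTT/0.02% Tween-20/0.1% BSA, preincubated 5 min RT with compound; 0.125 microM importin beta added, 45 min RT, CFP/YFP FRET ratio read.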
ClpP mod: qHTS Assay for Activators of ClpP; ATP-dependent Clp protease proteolytic subunit (Bacillus subtilis (strain 168)), P80244; purified B. subtilis ClpP, FRET peptide cleavage, 20 min; Potency, µM (titrated, usually from 57.5 µM); actives 1.9% (n = 340,000); AID 651965, 2013; active = well fitted falling curve with a large enough effect; inconclusive = small, poorly fitted or top-dose-only effect; inactive = no such curve, though single readings can be large or run the other way; also: the source files actives as falling curves though it sought activators and does not explain the sign; nearly all actives have a fitted effect of over 65% in size
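ClpP 10 microg/mL final, pH 8 Tris/KCl buffer with BSA, glycerol, Tween-20; compound pinned in; FRET-FV substrate; RT 20 min; Ex320/Em430; ΔFRET vs ADEP 5.8 microM, DMSO, no enzyme.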
CBFb-RUNX1 inh: qHTS Assay for Compounds Blocking the Interaction Between CBF-beta and RUNX1 for the Treatment of Acute Myeloid Leukemia | AlphaScreen CBFb-His/RUNX1-biotin binding, biochemical | Runt-related transcription factor 1 (Homo sapiens) + Core-binding factor subunit beta … | 230,000 tested, under 10 active | Potency, µM (highest dose often 59.8 µM), actives largely listed as inhibitors | AID 1477, 2009; active = well fitted curve in the direction sought with a large enough effect; inconclusive = small, poorly fitted or top-dose-only effect, or effect the other way, or another doubt; inactive = no such curve, though single readings can be large or run the other way
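CBFb-His/RUNX1-biotin, 30 nM each, preincubated 20 min RT; compound 15 min RT; Ni + streptavidin beads 50 ng each, 90 min RT; AlphaScreen read.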
Rango dissoc inh: qHTS Assay for Inhibitors of RanGTP induced Rango (Ran-regulated importin-beta cargo) - Importin beta complex dissociation. actives 0.071% (n = 340,000). Potency, µM (titrated, usually from 46.1 µM). Biochemical FRET Rango-importin beta, RanGTP-induced dissociation. Snurportin-1 (Homo sapiens) + GTP-binding nuclear protein Ran (Homo sapiens) + Importin …; also: nearly all actives have a fitted effect of over 45% in size
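Quantitative HTS using a FRET biosensor: 0.1 uM Rango, 0.25 uM importin beta, 0.6 uM Ran, 2 mM GTP, 0.2 uM RCC1 final, PBS with DTT, Tween-20 and BSA. Post-read taken 45 min after Ran addition.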
A number is an active result; 0 = inactive; ? = inconclusive; - = not tested or not shown; [ ] = another dose, or the depositor's remark. This excerpt belongs to a sample that is enriched for hits. Unless noted, calls follow the shape of the full dose curve.

SMILES	MBNL1-CUG inh	Rango complex inh	ClpP mod	CBFb-RUNX1 inh	Rango dissoc inh
Cc1ccc2cc(CN(CCCN3CCOCC3)C(=O)NC3CCCCC3)c(=O)[nH]c2c1C	0	0	28µM	0	0
CCOC(=O)c1c(NC(=O)c2ccc(OCC)c(Br)c2)sc2c1CCCC2	-	-	0	-	-
CCN1C=C(Cc2ccc(F)cc2)C2=C(C1)C(c1ccc(F)cc1)C(C#N)=C(N)O2 (stereo unspecified)	0	?	0	0	?
N#Cc1nc(-c2ccc(Cl)cc2)oc1NCc1ccco1	0	0	11.2µM	0	0
COc1ccc(OCc2ccc(-c3nc(C#N)c(NCc4ccc(F)cc4)o3)o2)cc1	-	-	32µM	-	-
CCOc1ccc2nc(NC3=NC(C)(C)C=C(C)N3)nc(C)c2c1	0	?	0	0	0
Cc1ccc(Cl)cc1N1CCN(C(=O)Cn2ncc3c4ccccc4n(C)c3c2=O)CC1	-	-	0	-	-
COCCCNC(=S)Nc1cc2oc3ccccc3c2cc1OC	0	0	0	-	0
O=C(NC(NC(=S)Nc1ccccc1C(=O)O)C(Cl)(Cl)Cl)c1ccco1 (stereo unspecified)	-	0	28µM	0	0
COc1ccc2nc(C)cc(Nc3ccc(C(=O)O)cc3)c2c1	?	0	0	-	0
COC(=O)C1CCN(C(=O)COC(=O)Cc2c[nH]c3ccccc23)CC1	0	0	32µM	0	0
Cc1cccc(N2CCN(C(=O)C3CCN(C(=O)c4cc5sccc5n4C)CC3)CC2C)c1 (stereo unspecified)	-	-	0	-	-
Cc1cc2n(n1)C(c1cn(-c3ccccc3)nc1C)Nc1ccccc1-2 (stereo unspecified)	0	0	2.5µM	0	0
Cc1nnc2c(N3CCN(C(=O)c4ccco4)CC3)nc3ccccc3n12	0	0	0	-	0
COc1ccccc1N1CC(O)=C(c2nc3ccccc3c(=O)[nH]2)C1=N	0	?	32µM	0	0
CC(=O)NCCc1cc2cc(C)c(C)cc2[nH]c1=O	0	0	?	0	0
COc1cccc(C2C(C#N)=C(N)OC(C(C)(C)C)=C2C#N)c1 (stereo unspecified)	0	0	0	0	0
Cc1ccc(OCc2ccc(-c3nc(C#N)c(NCc4ccccc4Cl)o3)o2)cc1	-	-	25µM	-	-
Cc1ccccc1C(=O)NCC(=O)OCC(=O)NC(C)C1CC2CCC1C2 (stereo unspecified)	-	0	0	-	0
COc1ccc2[nH]c(-c3ccc(C)cc3)cc(=O)c2c1	0	0	0	0[2.36 µM]	0
CCC(=O)Nc1ccc2c(c1)C(=O)N(C1CCCCC1)C2=O	0	0	22µM	0	0
COc1cc2c(cc1NC(=O)CCC(=O)O)oc1ccccc12	0	0	-	-	0
Nc1nc2c3ccccc3nc(C3CC3)n2n1	0	0	22µM	0	0
CSc1nc2nccc(-c3ccc(Oc4ccccc4)cc3)n2n1	0	0	28.2µM	0	0
NC(=O)CCn1c2ccccc2c2ccccc21	0	0	-	0	0
SMILES	MBNL1-CUG inh	Rango complex inh	ClpP mod	CBFb-RUNX1 inh	Rango dissoc inh
Cc1ccc(C(=O)NCC(=O)OCC(=O)NC(C)C2CC3CCC2C3)cc1 (stereo unspecified)	-	0	32µM	-	0
OCCCc1nc2n(n1)C(c1cccs1)C=C(c1ccccc1)N2 (stereo unspecified)	?	-	-	0	-
Cc1ccc(-n2ncc(C(=O)NCCN3CCC(Cc4ccccc4)CC3)c2C2CCN(C(=O)OC(C)(C)C)CC2)cc1	-	-	0	-	-
CCCCC(=O)NC(Nc1cc(C)ccn1)(C(=O)OCC)C(F)(F)F (stereo unspecified)	0	0	25.1µM	0	0
CCCCC[C@H](O)/C=C/C=C/C=C/[C@@H](O)C/C=C\CCCC(=O)O	-	-	-	0	-
COc1ccc2nc(NC(=O)CSc3nnc(C)n3N)sc2c1	0	0	0	0	0
Nc1c(C(=O)NC2CCCCC2)nsc1C(=O)OCC(=O)NC1CCCCC1	?	0	25µM	0	0
COc1ccc(S(=O)(=O)c2c(O)c(C)cc(NS(=O)(=O)c3ccc(Cl)cc3)c2C(C)C)cc1	-	-	0	-	-
CCOC(=O)c1ccc(-c2cccc(-c3cc(=O)oc4cc(OC)cc(OC)c34)c2)cc1	-	0	20µM	0	0
COc1cc(OC)c(NC(=O)Cn2c(=O)oc3cc(S(=O)(=O)N4CCCC4)ccc32)cc1Cl	-	-	0	-	-
Cc1ccc(S(=O)(=O)NNC(=S)Nc2ccc(Cl)cc2)cc1	0	0	28µM	0	0
Cc1c(NC(=O)CSc2nc(N)cc(N)n2)c(=O)n(-c2ccccc2)n1C	-	0	28µM	-	0
Cn1c(-c2cc3c(C(F)(F)F)nn(C)c3s2)n[nH]c1=S	0	0	?	0	0
COC(=O)c1cc2ccccc2c([N+](=O)[O-])c1O	-	0	-	-	0
CCCCNC(=O)/C(C#N)=C/c1ccc2c(c1)OCCO2	0	0	25µM	0	0
CCOc1ccccc1NC(=O)Cn1c(=O)n(Cc2ccc(C(=O)NCCCOC)cc2)c(=O)c2ccccc21	-	-	0	-	-
COc1cc2c(cc1NC(=O)COc1ccccc1OC)oc1ccccc12	0	0	25µM	0	0
c1csc(-c2nc3c4ccccc4c4ccccc4c3[nH]2)c1	0	0	39.8µM	0	0
CCOC(=O)COc1c(-c2ccc(OC)cc2)oc2ccccc2c1=O	0	0	32µM	0	0
COc1cc(NC(=O)c2cc3cccc(OC)c3o2)cc(C(=O)Nc2cccc(C(F)(F)F)c2)c1	0	0	25µM	0	0
Cc1ccc(C)c(/C=C/C(=O)c2ccccc(=O)c2O)c1	0[11.5 µM]	?	0	0	?
CCOc1ccc2nc(NC3=NC(c4ccc(OC)cc4)CC(=O)N3)nc(C)c2c1 (stereo unspecified)	0	0	31.6µM	?	0
O=c1c2[nH]c3ccc(F)cc3c2ncn1CCCN1CCOCC1	0	0	20µM	0	0
COC(=O)c1ccc(-c2nc3ccc(C)cc3o2)cc1	0	0	3.55µM	0	0
Cc1ccc(-c2nc(C#N)c(NCCc3ccccn3)o2)cc1	0	0	?	0	0
SMILES	MBNL1-CUG inh	Rango complex inh	ClpP mod	CBFb-RUNX1 inh	Rango dissoc inh
Cc1ccc(O)c(CO)n1	-	0	-	0	0
COc1cc(-c2nc3ccccn3c2/N=C/c2ccccc2)ccc1O	?	?	32µM	0	?
COc1cc(-c2nc3ccccn3c2NCC2CCCO2)ccc1O (stereo unspecified)	0	?	25µM	0	0
CCOC(=O)NN1C(=O)c2ccccc2NC1c1cccs1 (stereo unspecified)	0	0	0	-	0
O=C(CCN1C(=O)c2ccccc2S1(=O)=O)NCc1ccco1	0	0	0	0	0
COc1ccc(C(=O)N2CCN(c3ccc(N4CCOCC4)nn3)CC2)cc1OC	-	0	25µM	-	0
Cc1ccc(-n2nc(C)c3c(C)cc(=O)[nH]c32)cc1	0	0	28µM	0	0
CCOc1ccc(NC(=O)CN2C(=O)COc3ccc(S(=O)(=O)NC4CCCC4)cc32)cc1	-	-	0	-	-
